From PubChem
RPL19A-GFP yeast: alters RPL19A-GFP fluorescence in TOR pathway yeast screen. AID 2025. 330,000 compounds, 0.3% hits. percent response vs DMSO, % at 10 µM. S. cerevisiae RPL19A-GFP strain, flow cytometry, 3 h; hits give low values;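 active = percent response vs DMSO below 50%; inconclusive = fewer than 70 events counted for the yeast strain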;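 note: median channel GFP fluorescence of the barcoded RPL19A-GFP strain; ratio of sample median GFP to plate DMSO average so 100% = DMSO; lower means less RPL19A-GFP as with rapamycin TOR inhibition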
MEP2 TOR yeast: modulators of TOR pathway MEP2-GFP in S. cerevisiae | S. cerevisiae MEP2-GFP strain, flow cytometry GFP, 3 h; 100% = DMSO control level | GFP response vs DMSO, % at 10 µM | 330,000 compounds, 0.51% hits | AID 2016;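 active = GFP response versus DMSO above a set limit, roughly screen mean plus 3 SD, cut at about 180% in these data; inconclusive = fewer than 70 cells counted for a yeast strain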;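 note: median GFP fluorescence of the barcode-gated MEP2-GFP cells per well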
LAP4 TOR yeast: modulators of TOR pathway LAP4-GFP in S. cerevisiae; S. cerevisiae LAP4-GFP multiplex, flow cytometry GFP, 3 h; median GFP as percent of DMSO wells; GFP response vs DMSO, % at 10 µM; 320,000 compounds, 0.34% hits;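 active = GFP response vs DMSO above a set limit, about the screen mean plus 3 SD, cut at about 150% in these data; inconclusive = under 70 cell events counted for the yeast strain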
Pemphigus Ab inh: blocks pemphigus antibody binding to human desmoglein-3 | 310,000 compounds, 0.48% hits | binding (percent of control), % at 10 µM | DSG3-coupled beads, scFv-anti-DSG3-GFP binding, flow cytometry; hits give low values | P32926 | AID 588358;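 active = binding more than 3 SD below its plate's average and above zero; inconclusive = below that plate limit but binding exactly zero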;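 note: hits lower antibody fragment binding to DSG3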
Target sequence (P32926 whole entry, looked up, the tested form may be a part): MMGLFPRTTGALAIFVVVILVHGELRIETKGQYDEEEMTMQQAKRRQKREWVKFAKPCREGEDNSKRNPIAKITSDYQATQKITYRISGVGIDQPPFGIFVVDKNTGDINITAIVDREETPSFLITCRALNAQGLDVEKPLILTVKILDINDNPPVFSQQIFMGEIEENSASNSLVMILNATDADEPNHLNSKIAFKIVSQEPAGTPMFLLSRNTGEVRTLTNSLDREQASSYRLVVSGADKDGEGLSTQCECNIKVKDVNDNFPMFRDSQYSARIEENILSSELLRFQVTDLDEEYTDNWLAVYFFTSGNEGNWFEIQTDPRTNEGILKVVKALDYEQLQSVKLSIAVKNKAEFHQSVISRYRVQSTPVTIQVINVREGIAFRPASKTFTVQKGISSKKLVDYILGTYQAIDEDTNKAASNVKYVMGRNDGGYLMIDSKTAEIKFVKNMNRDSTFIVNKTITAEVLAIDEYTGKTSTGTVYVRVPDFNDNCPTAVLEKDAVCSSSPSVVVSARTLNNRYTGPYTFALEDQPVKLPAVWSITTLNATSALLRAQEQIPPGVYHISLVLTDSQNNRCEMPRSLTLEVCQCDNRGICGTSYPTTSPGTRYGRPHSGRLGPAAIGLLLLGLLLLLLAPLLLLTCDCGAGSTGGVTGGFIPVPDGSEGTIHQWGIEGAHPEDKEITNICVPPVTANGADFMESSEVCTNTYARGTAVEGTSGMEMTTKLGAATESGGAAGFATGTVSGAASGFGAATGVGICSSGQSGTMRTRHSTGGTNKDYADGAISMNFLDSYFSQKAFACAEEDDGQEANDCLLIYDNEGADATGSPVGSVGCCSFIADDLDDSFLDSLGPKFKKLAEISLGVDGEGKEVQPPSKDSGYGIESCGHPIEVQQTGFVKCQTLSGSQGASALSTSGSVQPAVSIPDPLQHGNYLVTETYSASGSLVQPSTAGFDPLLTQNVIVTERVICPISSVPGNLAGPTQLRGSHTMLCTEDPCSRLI
AGP1 TOR yeast: alters AGP1-GFP fluorescence in TOR pathway yeast screen. S. cerevisiae AGP1-GFP multiplex flow cytometry, 3 h; GFP as percent of DMSO wells. GFP response vs DMSO, % at 10 µM. 320,000 compounds, 0.02% hits;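 active = GFP response relative to DMSO above a set limit, near screen average plus 3 SD, cut at about 150% in these data; inconclusive = fewer than 70 cells counted for the yeast strain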;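 note: median GFP channel fluorescence of the gated AGP1 strain per well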
CIT2 TOR yeast: modulators of TOR pathway CIT2-GFP in S. cerevisiae. GFP response vs DMSO, % at 10 µM. S. cerevisiae CIT2-GFP strain, flow cytometry, 3 h; 100 means same as DMSO wells. 320,000 compounds, 0.065% hits;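 active = GFP response relative to DMSO above a set limit, near the screen mean plus 3 SD, cut at about 150% in these data; inconclusive = Fewer than 70 cells measured for a yeast strain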;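 note: ratio of well median GFP fluorescence to mean of DMSO wells on the plate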
An asterisk follows results filed as active; u = inconclusive; x = no result given; [ ] = remark or other dose. Compounds with a hit are over-represented: about 1.2% of the library has one in this group of screens.

SMILES | RPL19A-GFP yeast | MEP2 TOR yeast | LAP4 TOR yeast | Pemphigus Ab inh | AGP1 TOR yeast | CIT2 TOR yeast
COc1ccc(NC(=O)c2ccc(NC(=O)CN3CCN(c4ccccc4)CC3)cc2)cc1 | 92 | 86 | 85 | 5.2* | 89 | 88
CN(C)c1ccc(NC(=O)CSc2nc3ccccc3c(=O)n2CC2CCCO2)cc1 (configuration not stated) | 54 | 214*[may fluoresce violet] | 78 | x | u | u
COc1ccc(C(=O)Nc2c(O)ccc3ccccc23)cc1 | 95 | 92 | 97 | 95 | 95 | 101
Cc1ccc(S(=O)(=O)N2C[C@H]3n4c(=O)ccc(=O)n4C[C@H](OC(=O)Nc4c(C)noc4C)[C@@]3(O)C2)cc1 | x | x | x | 92* | x | x
CCCN(CC(=O)Nc1ccccc1C)C(=O)C1CCN(S(=O)(=O)c2ccc(C)c(C)c2)CC1 | x | x | x | 94 | x | x
C/C(CCC12CC3CC(CC(C3)C1)C2)=N\NC(N)=S | 95 | 96 | 184* | 102 | 133 | 95
CSC1=NC(=O)/C(=C/c2ccc(SC)cc2)S1 | 78 | 98 | 176* | 110 | 84 | 51
Cc1ccc(N(CC(=O)NCc2ccccc2)C(=O)c2csnn2)cc1 | 103 | 117 | 107 | x | 111 | 109
CC(C)NC(=O)C1CCN(Cc2cccc(OCc3ccccc3)c2)CC1 | x | x | x | 83* | x | x
O=S(=O)(c1ccc(F)cc1)N1CCN(CC2CC3C=CC2C3)CC1 (configuration not stated) | 55 | 207*[may fluoresce violet] | 90 | 88 | 20 | u
COc1ccc(C2Nc3ccccc3C(=O)N2Cc2ccco2)cc1COc1ccc(NC(C)=O)cc1 (configuration not stated) | 103 | 117 | 101 | 37* | 108 | 105
N#Cc1c(-c2ccc(F)cc2)cc(-c2ccccc2)nc1SCC(=O)NCC(=O)O | 110 | 110 | 109 | 63* | 113 | 118
Cc1ccc(-c2nc3cc(Cl)ccc3o2)cc1 | 106 | 103 | 102 | x | 111 | 108
O=C(O)C1(Nc2ccc(Cl)cc2)CCCC1 | x | x | x | 91 | x | x
CC(=O)Nc1ccc(-n2nnnc2SCC(=O)NC2CCCC2)cc1 | 102 | 98 | 88 | 107 | 100 | 107
CCC(C)n1cnc2c(c1=O)c1nc3ccccc3nc1n2-c1ccc2c(c1)OCCO2 (configuration not stated) | 97 | 109 | 96 | 42* | 92 | 106
O=C(Cn1cnc2c(NCc3ccccc3)ncnc21)NCCCc1ccccc1 | x | x | x | 102 | x | x
CN(C(=O)c1ccc(NC(=O)Cc2ccc([N+](=O)[O-])cc2)cc1)C1CCCC1 | 97 | 92 | 84 | 105 | 86 | 82
Cc1c(NC(=O)CN2c3ccccc3CC2C)c(=O)n(-c2ccccc2)n1C (configuration not stated) | 89 | 81 | 90 | 103* | 81 | 92
Cn1c(Cc2cccc3ccccc23)nnc1SCc1ccc([N+](=O)[O-])cc1 | 105 | 104 | 95 | 98 | 101 | 110
NC(=O)C1(Nc2ccc(-c3ccc(Cl)cc3)cc2)CCCC1 | x | x | x | 54* | x | x
CC(NC(=O)c1ccc([N+](=O)[O-])o1)C12CC3CC(CC(C3)C1)C2 (configuration not stated) | 16*[may fluoresce violet] | u | 40 | 92 | u | u
Cc1ccc(CCN2CC(C(=O)NCCN3CCCCCC3)CC2=O)cc1 (configuration not stated) | 98 | 100 | 96 | 105 | 98 | 106
O=C1c2ccccc2C2=Nc3ccccc3SC(c3cccc(F)c3)C12 (configuration not stated) | 103 | 180* | 119 | 127 | 94 | 101
COc1ccc(C2(CNS(=O)(=O)c3ccc(C)cc3)CCOCC2)cc1 | 50 | 191*[may fluoresce violet] | 96 | 90 | 22 | u
SMILES | RPL19A-GFP yeast | MEP2 TOR yeast | LAP4 TOR yeast | Pemphigus Ab inh | AGP1 TOR yeast | CIT2 TOR yeast
CC(NC(=O)C(NS(=O)(=O)c1cccc2nsnc12)C(C)C)c1ccccc1 (configuration not stated) | 99 | 97 | 109 | 104 | 104 | 103
COc1ccc2nc(NC(=O)CSc3nc4ccccc4o3)sc2c1 | 99 | 100 | 106 | 115 | 100 | 102
O=[N+]([O-])c1ccc(N2N=C(c3ccco3)CC2c2ccccc2)cc1 (configuration not stated) | 93 | 122 | 132 | 195 | 63 | 223*
Cc1ccc(CN2CCC[C@]3(N[C@H](c4ccc(C)cc4)[C@@H]4C(=O)N(Cc5ccccc5)C(=O)[C@@H]43)C2=O)cc1 | x | x | x | 106 | x | x
N#Cc1c(-c2ccc(Cl)cc2)c(-c2ccc(Cl)cc2)nn(CCO)c1=O | x | x | x | 90 | x | x
CCOc1ncccc1C(=O)OCC(=O)NCCCc1ccccc1 | 95 | 88 | 86 | x | 81 | 79
COC(=O)N/N=C/c1cn(Cc2c(Cl)cccc2Cl)c2ccccc12 | 88 | 101 | 92 | 81* | 76 | 84
COc1ccc(OC)c(/C=C/C(=O)c2ccc(Cl)cc2)c1 | 96 | 105 | 99 | 99 | 105 | 98
Cc1ccc(C(=O)c2c3ccccc3[n+]([O-])n2CCC(=O)O)cc1 | 98 | 102 | 107 | 93 | 103 | 95
O=C(OCn1nnc2ccccc2c1=O)c1ccco1 | 94 | 101 | 102 | 98 | 90 | 97
O=C(N/N=C1/C(=O)c2cccc3cccc1c23)c1ccc(Cl)cc1 | 94 | 103 | 96 | 61* | 89 | 84
Cc1ccccc1C(=O)N[C@H](C(=O)OCC(=O)c1ccc[nH]1)C(C)C | 110 | 105 | 93 | 93 | 111 | 122
Cc1ccc(-n2c(C)cc(-c3csc(N)n3)c2C)cc1 | 97 | 93 | 92 | 101 | 92 | 102
COc1cc(NC(=O)C/C(C)=N/NC(=O)c2ccccn2)c(OC)cc1Cl | 48*[may fluoresce violet] | 324*[may fluoresce violet] | 84 | 96 | u | u
CC(=O)C1=C(C)NC(SCC(N)=O)=C(C#N)C1c1cccs1 (configuration not stated) | 93 | 102 | 90 | 84 | 101 | 94
Cc1ccc(S(=O)(=O)NCC(=O)Nc2ccc(C(F)(F)F)cc2)cc1 | 41*[may fluoresce violet] | 173 | 99 | 104 | x | u
Cc1ccc(OCC(=O)Nc2ccc(N3CCN(S(C)(=O)=O)CC3)cc2)c(C)c1 | 99 | 105 | 101 | 112 | 104 | 102
CCC(C)Nc1nc(N)c([N+](=O)[O-])c(Nc2cc(OC)ccc2OC)n1 (configuration not stated) | 77 | 265*[may fluoresce violet] | x | 105 | x | x
Cc1ccc(CNS(=O)(=O)c2ccc(CN3C(=O)c4cccnc4C3=O)cc2)o1 | 27*[may fluoresce violet] | 127 | 82 | 105 | u | u
